Assay results published in PubChem BioAssay.

Target: Calmodulin-1 (Homo sapiens) (UniProt P0DP23)
Assay: small molecules binding calmodulin-1 with EGTA – biochemical, small-molecule microarray, Cy5-labelled CALM1, profiling panel (AID 1111);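 note: labelled calmodulin applied in Tris saline Tween buffer holding calcium plus EGTA and DTT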
Conditions: Cy5-CALM1 binding fluorescence, higher = more signal

SMILES | composite z-score
O=C1C2C=CC(C(O)c3cccc4ccccc34)N(n3cnnc3)C2C(=O)N1Cc1ccccc1 (configuration not stated) | 0.197
O=C1C2C=CC(C(O)c3ccc(B(O)O)cc3)N(Nc3ccc([N+](=O)[O-])cc3)C2C(=O)N1c1ccccc1 (configuration not stated) | 0.394
COCCOC(=O)N1C(=O)[C@@]2(c3ccccc31)[C@H](c1ccc(O)cc1)N1[C@H](c3ccccc3)[C@H](c3ccccc3)OC(=O)[C@H]1[C@@H]2C(N)=O | -0.284
O=C1C2C=CC(C(O)CCc3ccccc3)N(Nc3ccccc3)C2C(=O)N1c1ccccc1 (configuration not stated) | 2.65
COc1ccc([Si](C)(C)[C@H]2[C@H](CC(=O)N3CCC[C@H]3CO)O[C@@]3(C(=O)N(c4ccccc4)c4ccccc43)[C@@H]2C)cc1 | -0.363
CCCNC(=O)[C@@]1(C)c2ccccc2C(=O)N(Cc2ccc(OC(F)(F)F)cc2)[C@H]1c1ccc(CO)cc1 | 0.149

Target: Calmodulin-1 (Homo sapiens) (UniProt P0DP23)
Assay: small molecules binding Ca-loaded calmodulin-1 – biochemical, small-molecule microarray, Cy5-labelled CALM1, plus calcium, artefact control for SMM control-protein annotation, profiling panel (AID 1112);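 note: score merges spot fluorescence with signal to noise from triplicate slides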
Conditions: Cy5-CALM1 binding fluorescence, higher = more signal

SMILES | composite z-score
C=CCN1C(=O)[C@@]2(O[C@@H](CCO)[C@H]([Si](C)(C)c3ccc(OC)cc3)[C@H]2C)c2cc(NC(C)=O)ccc21 | 0.509
O=C1O[C@@H](c2ccccc2)[C@@H](c2ccccc2)N2[C@@H](c3ccc(O)cc3)[C@]3(C(=O)Nc4ccc(C#CCCO)cc43)[C@@H](C(=O)N3CCCCCCC3)[C@H]12 | 1.05
NC(=O)[C@]1(Cc2ccccc2)N=C(c2ccc(OCCCO)cc2)O[C@@H]1c1ccccc1 | 0.744
O=C1O[C@H](c2ccccc2)[C@H](c2ccccc2)N2[C@H]1[C@@H](C(=O)NC[C@H](O)c1ccccc1)[C@]1(C(=O)Nc3ccc(C#CC4=CCCCC4)cc31)[C@H]2c1ccc(O)cc1 | -0.566
C=C[C@H](C)[C@H](O)c1ccc(OCCO)cc1 | 0.486
O=S(=O)(NCCCO)c1ccc(Br)cc1 | 0.698
O=C1c2ccccc2[C@](Cc2ccccc2I)(C(=O)O)[C@H](c2ccc(CO)cc2)N1Cc1ccccc1C(F)(F)F | -0.604
CCOC(=O)C1=C[C@@H](C(C)(C)C)N(S(=O)(=O)c2ccc(C)cc2)[C@H]1c1ccc(Cl)c(Cl)c1 | 0.122
COCC1=C([C@H](O)CCc2ccccc2)[C@H](CO)[C@@H]2C(=O)N(Cc3ccccc3)C(=O)[C@@H]2C1 | -0.465
C[N+](C)(C)CCCC[C@@H]1NC(=O)[C@H]2C[C@@H](C(=O)O)[C@@H](c3cccc(OCCO)c3)N2C1=O | 0.618
COc1ccc([Si](C)(C)[C@H]2[C@H](CC(=O)N3CCC[C@H]3CO)O[C@@]3(C(=O)N(Cc4cccc(N5CCC5=O)c4)c4ccccc43)[C@@H]2C)cc1 | -0.363
C=CCNC(=O)[C@H]1[C@@H]2C(=O)O[C@@H](c3ccccc3)[C@@H](c3ccccc3)N2[C@@H](c2ccc(OCCO)cc2)[C@]12C(=O)N(C(=O)OCCOC)c1ccc(C#CC3(O)CCCCCC3)cc12 | -0.12
CCCCN1CC=CC23O[C@@H]4C=CCCOC(=O)C4[C@H]2C(=O)N(CCCO)[C@@H]3C1=O (some centres not stated) | -0.503
O=C(N1CCCCC1)[C@]1(CCS(=O)(=O)c2ccccc2)N=C(c2ccc(OCCCO)cc2)O[C@@H]1c1ccccc1 | 1.02
O=C1c2ccccc2[C@@]2(Cc3ccccc3N(Cc3ccccc3)C2=O)[C@H](c2ccc(CO)cc2)N1Cc1ccccc1C(F)(F)F | -0.176
CC(C)C(=C=CC[C@H](O)c1ccccc1OCCO)CCO | 0.0647
C=CCC(OC(C)=O)[C@@H]1[C@@H](N(Cc2cc3ccccc3o2)C(=O)c2ccc(C)cc2)c2cc(OCCCO)ccc2N1C(=O)c1ccc(-c2ccccc2)cc1 (some centres not stated) | 0.544
CC(C)(C)OC(=O)CC[C@@]1(C(=O)NCC(O)CO)N=C(c2ccc(OCCCO)cc2)O[C@@H]1c1ccccc1 (some centres not stated) | 0.924

SMILES | composite z-score
CCOC(=O)C1=CC[C@@H](c2cccc(Cl)c2)N(S(=O)(=O)c2ccc(C)cc2)[C@H]1c1ccc(C#N)cc1 | 0.736
COC(=O)[C@@]1(Cc2ccc(OC)cc2)[C@H]2c3cc(C(=O)N(C)C)n(Cc4ccc(OC)c(OC)c4)c3C[C@H]2CN1C(=O)c1ccccc1 | 1.08
OCCCc1cc[n+](Cc2cccc(OC(F)(F)F)c2)cc1 | 0.56
O=C1O[C@@H](c2ccccc2)[C@@H](c2ccccc2)N2[C@@H](c3ccc(O)cc3)[C@]3(C(=O)Nc4ccccc43)[C@@H](C(=O)N3CCCCCCC3)[C@H]12 | 1.61
COCCCNC(=O)[C@@]1(C)c2ccccc2C(=O)N(Cc2ccccc2)[C@H]1c1ccc(CO)cc1 | -0.634
COc1ccc([Si](C)(C)[C@H]2[C@H](CCO)O[C@@]3(C(=O)N(Cc4ccccc4)c4ccc(N5C(=O)COc6ccccc65)cc43)[C@@H]2C)cc1 | 1.12
C=C(C)[C@@H]1CC=C(C(O)C2C=CC3C(=O)N(Cc4ccccc4)C(=O)C3N2n2cnnc2)CC1 (some centres not stated) | 0.3
C=C(CCCC)C(=O)CC[C@H](OC(=O)c1ccccc1-c1ccccc1C(=O)O)c1ccc(CO)o1 | -0.771
O=C1C2C=CC(C(O)C3CC=CCC3)N(n3cnnc3)C2C(=O)N1Cc1ccccc1 (configuration not stated) | -0.92
C=CCC(OC(C)=O)[C@@H]1[C@@H](N(Cc2cc3ccccc3o2)C(=O)c2ccc(-c3ccccc3)cc2)c2cc(OCCCO)ccc2N1C(=O)Cc1ccc2ccccc2c1 (some centres not stated) | 0.459
O=[N+]([O-])c1ccc(C[n+]2ccc(CCCO)cc2)o1 | 0.561
CC(c1ccccc1)C(O)C1C=CC2C(=O)N(Cc3ccccc3)C(=O)C2N1n1cnnc1 (configuration not stated) | 0.13
O=C1C2C=CC(C(O)c3cccc4ccccc34)N(n3cnnc3)C2C(=O)N1Cc1ccccc1 (configuration not stated) | -0.151
O=C1C2C=CC(C(O)c3ccc(B(O)O)cc3)N(Nc3ccc([N+](=O)[O-])cc3)C2C(=O)N1c1ccccc1 (configuration not stated) | 0.218
COCCOC(=O)N1C(=O)[C@@]2(c3ccccc31)[C@H](c1ccc(O)cc1)N1[C@H](c3ccccc3)[C@H](c3ccccc3)OC(=O)[C@H]1[C@@H]2C(N)=O | -0.0872
O=C1C2C=CC(C(O)CCc3ccccc3)N(Nc3ccccc3)C2C(=O)N1c1ccccc1 (configuration not stated) | 1.4
COc1ccc([Si](C)(C)[C@H]2[C@H](CC(=O)N3CCC[C@H]3CO)O[C@@]3(C(=O)N(c4ccccc4)c4ccccc43)[C@@H]2C)cc1 | -0.366
CCCNC(=O)[C@@]1(C)c2ccccc2C(=O)N(Cc2ccc(OC(F)(F)F)cc2)[C@H]1c1ccc(CO)cc1 | -0.124
